Among the data in ChEMBL document CHEMBL1157539, “Thousands of chemical starting points for antimalarial lead identification” (Nature, 2010) are Inhibition values, retold here.

What all share (type): functional
Assay [1] concerns Plasmodium falciparum. As to the kind of experiment: GSK_TCMDC: Inhibition of Plasmodium falciparum 3D7 in whole red blood cells, using parasite LDH activity as an index of growth. Test compounds present at 2uM.
The subject of assay [2] is Plasmodium falciparum. As to the kind of experiment: GSK_TCMDC: Inhibition of Plasmodium falciparum Dd2 in whole red blood cells, using parasite LDH activity as an index of growth. Test compounds present at 2uM.
Another assay relates to HepG2. The experiment in a line: GSK_TCMDC: Percent inhibition of human HepG2 cell line. Test compounds present at 10uM.

For the compound `CN(C)/C(=N/C(=N)Nc1ccc(Cl)cc1)NCCCCCCN/C(=N\C(=N)Nc1ccc(Cl)cc1)N(C)C`, the Inhibition in the assay on Plasmodium falciparum [1] is on record as 97%; in the assay with Plasmodium falciparum [2], 98%; in the assay on HepG2, 11%.

Consider `Nc1nc(N)c2c(ccc3[nH]ccc32)n1`, for which the values for the Inhibition in the assay with Plasmodium falciparum [1], in the assay on Plasmodium falciparum [2] and with HepG2 were 88%, 0% and 58%, respectively.

Consider `CCOc1ccc2c(N/N=C/c3cccc([N+](=O)[O-])c3)cc(C)nc2c1`, for which the Inhibition came out at 100% with Plasmodium falciparum [1], 97% in the assay with Plasmodium falciparum [2] and 4% in the assay with HepG2.

Regarding `Cc1cc(O)c(-c2ccc(Oc3ccc(F)cc3)cc2)c(C)n1`, the Inhibition is 85% in the assay with Plasmodium falciparum [1], 59% in the assay with Plasmodium falciparum [2] and 0% in the assay on HepG2.

On to `CC(C)(C)c1ccc(CN2CCC(CNC(=O)c3cc(-c4ccccc4Cl)cs3)C2)cc1.O=C(O)C(F)(F)F` (stereo not drawn), for which the Inhibition is on record as 100% in the assay on Plasmodium falciparum [1], 56% in the assay on Plasmodium falciparum [2] and 33% in the assay with HepG2.

Take `Cc1ccc2[nH]c3c(NCCN(C)C)ncnc3c2c1`: the Inhibition in the assay with Plasmodium falciparum [1] amounted to 99%; with Plasmodium falciparum [2] it was 5%; in the assay with HepG2 it was 9%.

On to `Cc1nc(SCC(=O)N2CCCC2=O)c2c(C)c(C)sc2n1`, for which the Inhibition in the assay on Plasmodium falciparum [1] turned out to be 96%; in the assay with Plasmodium falciparum [2], 0%; in the assay with HepG2, 45%.

Turning to `CC1(C)N=C(N)N=C(N)N1OCc1ccc2ccccc2c1`, the Inhibition is reported as 94% with Plasmodium falciparum [1], 97% in the assay with Plasmodium falciparum [2] and 65% in the assay on HepG2.

`CC(C)(C)c1ccc(CN2CCC(CNC(=O)c3cc(-c4cccc(F)c4)cs3)C2)cc1.O=C(O)C(F)(F)F` (stereo not drawn): the Inhibition with Plasmodium falciparum [1] was 100%; in the assay with Plasmodium falciparum [2], 55%; with HepG2, 32%.

As to `CCOc1ccc(C(C)NC(=O)Nc2ccccc2)cc1OCC` (stereo not drawn), the Inhibition with Plasmodium falciparum [1] is on record as 96%; in the assay with Plasmodium falciparum [2], 95%; with HepG2 it was 14%.

As to `C[C@H](Cc1ccc(OCCNC[C@H](O)c2cccc(Cl)c2)cc1)NC[C@H](O)c1ccc(Cl)c(Cl)c1.O`, the results for the Inhibition with Plasmodium falciparum [1], in the assay on Plasmodium falciparum [2] and in the assay on HepG2 were 83%, 64% and 69%, respectively.

One may read the Inhibition as how much of the control response was suppressed. Low readings indicate little suppression, high ones strong suppression.
